RXFP1 antagonist – qHTS Assay for Antagonists of the Relaxin Receptor RXFP1; Relaxin receptor 1 (Homo sapiens), Q9HBX9; activity change, negative = inhibition, % at 57.5 µM; AID 1259400, 2018; 0.59% of 350,000 active; HEK293-RXFP1, relaxin-stimulated cAMP HTRF, 30 min; stronger effect = lower value;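 active means activity change of -60% or lower, but not beyond a set lower limit; inconclusive means change between -60% and -40%, or beyond the set limit; inactive means change above -40%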; further: on the % scale 0 is the no-effect control and ±100 the full control effect
Target sequence (Q9HBX9 whole entry, looked up): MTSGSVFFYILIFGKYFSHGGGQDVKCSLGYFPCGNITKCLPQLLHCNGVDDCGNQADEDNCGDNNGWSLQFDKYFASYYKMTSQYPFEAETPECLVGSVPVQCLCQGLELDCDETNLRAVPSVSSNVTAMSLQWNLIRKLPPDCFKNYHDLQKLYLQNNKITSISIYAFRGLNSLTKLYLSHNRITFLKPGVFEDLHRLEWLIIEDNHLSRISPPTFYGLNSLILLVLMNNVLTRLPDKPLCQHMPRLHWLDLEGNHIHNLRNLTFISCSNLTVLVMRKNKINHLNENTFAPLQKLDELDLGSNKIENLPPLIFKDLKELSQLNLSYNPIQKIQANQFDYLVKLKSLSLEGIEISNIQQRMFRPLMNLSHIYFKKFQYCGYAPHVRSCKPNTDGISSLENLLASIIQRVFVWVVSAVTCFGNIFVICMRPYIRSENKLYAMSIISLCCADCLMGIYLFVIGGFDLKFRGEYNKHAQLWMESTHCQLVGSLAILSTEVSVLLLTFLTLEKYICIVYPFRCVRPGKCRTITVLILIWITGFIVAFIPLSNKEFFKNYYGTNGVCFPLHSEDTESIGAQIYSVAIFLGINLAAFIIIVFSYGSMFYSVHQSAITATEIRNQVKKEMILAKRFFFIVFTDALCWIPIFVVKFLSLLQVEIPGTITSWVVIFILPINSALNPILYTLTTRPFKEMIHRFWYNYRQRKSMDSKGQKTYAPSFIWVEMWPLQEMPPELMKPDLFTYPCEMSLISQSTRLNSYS
gsp antag – qHTS for Antagonists of gsp, the Etiologic Mutation Responsible for Fibrous Dysplasia/McCune-Albright Syndrome: qHTS. gsp-mutant cells, cAMP HTRF, 30 min. Potency, µM (series often up to 76.9 µM), for the others: top-dose activity change, negative = inhibition, usual class: inhibitors. 0.4% of 340,000 active; calls by dose curve; cell line not stated here;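 further: intracellular cAMP measured with PDE inhibitor Ro 20-1724 present during compound exposure; potency means the concentration at half of the fitted maximal effect; on the % scale 0 is the no-effect control and ±100 the full control effect; nearly all actives have a fitted effect of over 65% in size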
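Cells in G418 medium, seeded 16-24 h, 37C; buffer exchange to DPBS + 1 mM CaCl2, 0.5 mM MgCl2, 0.05% BSA; cpds in DMSO + […] (300 uM stock), 30 min 37C; HTRF cAMP detection.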
RXFP1 agonist – qHTS Assay for Agonists of the Relaxin Receptor RXFP1; HEK293T-RXFP1 cAMP TR-FRET, 30 min; response scale: percent of porcine relaxin response, buffer zero; Potency, µM (top dose mostly 57.5 µM), for inactives: top-dose activation, usual class: activators; 0.3% of 370,000 active; AID 2676, 2010; active means well fitted activation curve with a large enough effect; inconclusive means small, poorly fitted or top-dose-only effect; further: potency means the concentration at half of the fitted maximal effect; on the % scale 0 is the no-effect control and ±100 the full control effect; nearly all actives have a fitted effect of over 60% in size
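HEK293 cells stably expressing RXFP1, treated 30 min at 37C with compounds plus PDE4 inhibitor Ro 20174; cAMP measured by HTRF TR-FRET. Normalized to buffer and 29 nM porcine relaxin; EC50 by Hill fit.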
gsp agonist – qHTS for Agonist of gsp, the Etiologic Mutation Responsible for Fibrous Dysplasia/McCune-Albright Syndrome: qHTS | gsp mutant cells, cAMP HTRF, 30 min | Potency, µM (highest dose often 76.9 µM), for inactives: at the top dose activation (cAMP increase), most hits filed as activators | 0.13% of 340,000 active | AID 624287, 2012; active means well fitted activation curve with a large enough effect; inconclusive means small, poorly fitted or top-dose-only effect, or another doubt; inactive means no such curve, though single readings can be large or run the other way; cell line not stated here;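 further: phosphodiesterase inhibitor Ro 20-1724 added with compounds to block cAMP breakdown; potency means the concentration at half of the fitted maximal effect; nearly all actives have a fitted effect of over 60% in size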
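Cells stably selected in G418 were plated at 2000/well, grown 16-24 hr, then given compounds in DMSO with the PDE inhibitor […] (300 uM solution added) for 30 min at 37C; cAMP was read by HTRF.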
Akt phos inh – HTS Assay for Inhibitors of Akt Phophorylation: Primary Screen; 0.32% of 360,000 active; Neuro2A IGF-stimulated pAkt S473 HTRF, 20 min; stronger effect = lower value; AID 651550, 2012; activity change, % for hits at 50 µM; in the data active means activity change below about -80%; inconclusive means mostly about -51% to -80%; further: on the % scale 0 is the no-effect control and ±100 the full control effect
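Neuro2A cells (4,500/well, DMEM with 0.5% FBS) were treated with compound at a single 50 µM final concentration, stimulated with 6 nM IGF for 20 min at 37 °C, and lysed. Phospho-Akt Ser473 was read by HTRF as 665/615 ratio ×10^4.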
Numbers without * were called inactive; i = inactive; ? = inconclusive; / = no result shown; [ ] = another dose, or the depositor's remark. Sampled rows, rich in hits. Any-hit rate of the full collection: about 1.2%.

SMILES	RXFP1 antagonist	gsp antag	RXFP1 agonist	gsp agonist	Akt phos inh
Cc1cc(/C=C2\SC(=S)NC2=O)c(C)n1-c1ccc(O)cc1	?	31.6µM*	-2.0%	-2.1%	i
O=C(OCC#CCNc1nnc(-c2cccc3ccccc23)o1)c1cccs1	/	/	1.4%	/	/
COc1ccc(CNC(=O)CCCn2c(=S)[nH]c3cc4c(cc3c2=O)OCO4)cc1	?	11.9%	?	?	i
O=C1C2C(c3ccccc3)C=CC(c3ccccc3)C2C(=O)N1CCCO (stereo unspecified)	-8.3	-6.9%	-1.1%	12.0%	-102.1%*
Cc1[nH]c2ccc(Br)cc2c1CCNC(=O)c1cc2ccccc2oc1=O	/	/	1.3%	/	/
COc1ccc(C2CC(=O)N(CC(=O)Nc3ccc(C(F)(F)F)cc3)c3ccccc3S2)cc1 (stereo unspecified)	/	/	0.7%	/	/
CN(Cc1ccccc1F)c1nc(-c2cccs2)nc2ccccc12	-28.5	11.2µM*	2.4%	19.4%[15.4 µM]	i
COc1cc(C2C(C(=O)c3ccco3)=C(O)C(=O)N2c2cc(C)on2)cc(Br)c1O (stereo unspecified)	-6.4	-8.8%	0.0%	36.0%	-114.9%*
C=CCOCCN1C(=O)C2C(c3ccccc3)C=CC(c3ccccc3)C2C1=O (stereo unspecified)	1.6	-26.0%	1.8%	-23.5%	i
Cc1ccc2c3c(c(SCC(=O)Nc4nonc4C)nc2c1)CCCC3	-4.1	6.3%	25.4%	-46.7%	i
CC(C)OCC(O)CN1CCNCC1 (stereo unspecified)	8.6	5.2%	0.0%	-0.3%	-115.4%*
O=C(O)CCN1C(=O)/C(=C/c2cn(-c3ccccc3)nc2-c2cccs2)SC1=S	6.0	35.5µM*	1.6%	2.5%	i
CCOC(=O)C1CCCN(C(=O)c2ccc3c(c2)N(Cc2ccccc2)C(=O)c2ccccc2S3=O)C1 (stereo unspecified)	-29.5	8.91µM*	1.3%	-3.1%[15.4 µM]	i
CN(C)/C=C(\C#N)C(=O)c1cccc(Oc2ccc(Br)cc2)c1	-7.5	-11.9%	-0.5%	-32.8%	-111.7%*
Cc1ccc(S(=O)(=O)Nc2nc3ccccc3nc2Nc2cccc(S(=O)(=O)N3CCCC3)c2)cc1	1.4	31.6µM*	3.4%	?	i
Cc1ccccc1-c1nc(CNC(=O)NC2CCCCC2)c(C)o1	5.1	/	-1.2%	/	/
CCCOC(=O)c1ccc(OCC(O)CN2CCN(C(=O)c3ccccc3)CC2)cc1 (stereo unspecified)	10.1	-1.4%	9.9%	-6.6%	-128.0%*
CCOc1ccc(NC(=O)Cn2sc3nc(C)cc(C)c3c2=O)cc1	-66.3*	-2.1%	6.1%	-2.4%[15.4 µM]	i
COc1ccccc1N(CC(=O)NC1CCCCC1)C(=O)c1csnn1	20.4	4.6%	0.2%	-1.5%	i
C(=N\Nc1nc2ccccc2[nH]1)/c1c[nH]c2ccccc12	-25.5	39.8µM*	0.0%	4.2%[15.4 µM]	i
CCc1nnc(NC(=O)c2nc(S(=O)(=O)Cc3cccc(C)c3)ncc2Cl)s1	-34.3	15.8µM*	-4.0%	-19.5%[15.4 µM]	i
COc1ccccc1-c1nc2c(c(SCC(=O)Nc3ccccc3F)n1)Cc1c(CO)cnc(C)c1O2	-3.3	/	-0.5%	/	/
Cc1ccc(Nc2nc3nonc3nc2Nc2cccc(C(F)(F)F)c2)cc1Cl	?	/	-2.9%	/	/
O=C(/C=C/c1ccccc1)c1ccccn1	-13.4	9.7%	0.2%	-47.4%	-119.3%*
O=C(N/N=C/c1cn(-c2cccs2)nc1-c1ccccc1)c1ccccc1O	-88.3*	28.2µM*	2.1%	-8.0%	i
SMILES	RXFP1 antagonist	gsp antag	RXFP1 agonist	gsp agonist	Akt phos inh
COc1ccc(Cl)cc1S(=O)(=O)Nc1cccc(-c2ccc(N3CCOCC3)nn2)c1	-0.9	/	1.1%	/	/
CN(Cc1ccccc1F)c1nc(-c2cccnc2)nc2ccccc12	-67.3*	?	-3.0%	1.0%[15.4 µM]	i
CSc1ccccc1NC(=O)c1c(Br)cnn1C	-8.9	7.2%	1.4%	-17.0%	-121.9%*
CC(C)(C)c1cc(CN2CCN(CCO)CC2)cc(C(C)(C)C)c1O	-11.0	3.1%	0.6%	10.4%	i
Cc1ccc(-n2ncc(C(=O)NCCN3CCCC3)c2C2CCN(C(=O)OC(C)(C)C)CC2)cc1	-15.6	/	1.6%	/	/
O=C(CCCn1c(=O)c2cccn2c2ccccc21)NCCc1ccc(Cl)cc1	-71.1*	/	-0.5%	/	/
COc1ccc(N2CCN(C(=O)CC(C)S(=O)(=O)c3ccc4c(c3)NC(=O)CO4)CC2)cc1 (stereo unspecified)	35.9	?	2.5%	21.6%	i
COC(=O)c1ccc(Nc2ncnc3c2nc2n3CCCC2)cc1	13.0	/	0.1%	/	/
COCCNc1c2c(nc3c(-c4ccccc4)c(C)nn13)CCCC2	-27.6	35.5µM*	-2.8%	6.9%	i
CCOC(=O)c1c(C)[nH]c(C)c1S(=O)(=O)N1CCCC(C(=O)N2CCN(c3cccc(Cl)c3)CC2)C1 (stereo unspecified)	-1.2	/	1.8%	/	/
NC(=O)CCCCC1CCSS1 (stereo unspecified)	-100.8*	/	/	/	/
CCC(C)NS(=O)(=O)c1ccc(OCC(=O)Nc2ccc(F)cc2F)cc1 (stereo unspecified)	2.0	0.7%	0.9%	-1.5%	-110.9%*
COc1ccccc1C1c2ccc3ccccc3c2Oc2ncn(CCN(C)C)c(=N)c21 (stereo unspecified)	-78.5*	12.2%	2.0%	-19.2%[15.4 µM]	i
COc1ccc(OC)c(NC(=O)c2cccc(N3C(=O)C4C5C=CC(C6CC56)C4C3=O)c2)c1 (stereo unspecified)	-9.9	28.2µM*	1.7%	-47.7%	i
COc1cccc(-n2ccnc2SCC(=O)Nc2c(C)cc(C)cc2C)c1	-5.4	/	0.8%	/	/
CSc1nnc(NC(=O)c2nc(S(=O)(=O)Cc3ccccc3)ncc2Cl)s1	-62.7*	31.6µM*	-0.2%	-10.2%[15.4 µM]	i
CCCCCc1nn2cc(-c3ccccc3)nc2s1	/	/	-0.2%	/	/
O=C(CSc1ncc2c(n1)-c1ccc(Cl)cc1N(Cc1ccccc1)S2(=O)=O)Nc1ccccc1C(F)(F)F	-4.1	/	8.4%	/	/
CCOc1ccc(NC(=O)CN2C(=O)CC(C)Sc3ccccc32)cc1 (stereo unspecified)	/	/	0.0%	/	/
Cc1nc2ccc([N+](=O)[O-])cc2c(=O)n1Cc1cccc(F)c1	-8.7	10.2%	22.7%	14.1µM*	i
Cc1ccc(CS(=O)(=O)c2ncc(Cl)c(C(=O)Nc3nc4ccc(C)cc4s3)n2)cc1	/	/	1.6%	/	/
Cn1c(=O)c2c(nc(N3CCCC3)n2C)n(C)c1=O	-2.3	-5.3%	14.5%	20µM*	i
Cc1ccccc1C(=O)N1CCC(C(=O)Nc2nc3ccc(F)cc3s2)CC1	-23.6	39.8µM*	2.0%	-1.0%	i
Cc1nn(-c2ccccc2)c2c1N(CCCC(=O)NCc1ccc(OC(C)C)cc1)C(=O)CS2	/	/	-2.6%	/	/
Cc1nc2c(cnn2-c2ccccc2Cl)c(=O)n1-c1ccc(C(C)C)cc1	6.7	35.5µM*	0.2%	-35.3%	i

Bioassay records from PubChem.
